Data: PubChem BioAssay (NCATS)
Records with an inconclusive call do not appear. A call without a number means that no potency is given here. A number with no mark means an inactive call. Calls of active or inactive are those of the source. Calls come from the whole dose curve; as a rule, active = well fitted cell-killing curve with a large enough effect; inconclusive = small, poorly fitted or top-dose-only effect, or effect the other way; inactive = flat fitted curve, though single readings scatter.

Assays:
Tov-21-G = assay: Primary qHTS to identify gynecologic anti-cancer compounds using libraries of approved drugs and bioactive compounds (AID 1345084); conditions: Gynecologic cancer cell panel viability, ATPlite luminescence, 48 h; series mostly up to 57.5 µM; note: nearly all actives have a fitted effect of over 55% in size
Summary of the method: (§1)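 ATP-based viability (ATPlite), 1,000 cells/well, 16 h pre-incubation, 48 h compound at 37 C, 5% CO2, 15 min RT before read.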

Tov112D = assay: as above; conditions: Gynecologic cancer cell panel viability, ATPlite luminescence, 48 h; series mostly up to 57.5 µM
Summary of the method: as §1

COc1ccc(CCN(C)CCCOc2nsc(-c3ccccc3)n2)cc1OC
Potency (Tov-21-G): inactive | Potency (Tov112D): inactive

Cc1noc(-c2ccc(-c3ccc(CC(=O)O)cc3)cc2)c1NC(=O)O[C@H](C)c1ccccc1Cl
Potency (Tov-21-G): inactive | Potency (Tov112D): inactive

Cc1cc(C(=O)Nc2cc(Nc3ccc4c(/C=C/c5ccccn5)n[nH]c4c3)ccc2F)n(C)n1
Potency (Tov-21-G): inactive | Potency (Tov112D): inactive

CN1CCN(C2=Nc3ccccc3Nc3ccc(OS(=O)(=O)C(F)(F)F)cc32)CC1
Potency (Tov-21-G): inactive | Potency (Tov112D): inactive

CCOC(=O)N1CCC(N2CCC[C@@H](NC(=O)c3ccccc3C)C2)CC1
Potency (Tov-21-G): inactive | Potency (Tov112D): inactive

OC1(CN2CCC(COc3noc4cccc(O[C@@H]5CCOC5)c34)CC2)CCOCC1
Potency (Tov-21-G): inactive | Potency (Tov112D): inactive

COc1ccc([C@H]2Cc3cccc(O)c3C(=O)O2)cc1OC
Potency (Tov-21-G): inactive | Potency (Tov112D): inactive

O=C(NCc1ccccc1)c1ccc2c(=O)n(-c3cccc(C(F)(F)F)c3)c(=S)[nH]c2c1
Potency (Tov-21-G): inactive | Potency (Tov112D): inactive

O=C(Nc1ccccc1C(=O)Nc1ccc(CCO)cc1)c1ccc([N+](=O)[O-])cc1
Potency (Tov-21-G): inactive | Potency (Tov112D): inactive

Nc1cccc(CNC(=O)c2ccc(Oc3ccc(OCc4cccc(F)c4)cc3)nc2)c1
Potency (Tov-21-G): inactive | Potency (Tov112D): inactive

O=C(Nc1nc2ccc([N+](=O)[O-])cc2s1)C1CCCCC1
Potency (Tov-21-G): inactive | Potency (Tov112D): inactive

C[C@@H]1O[C@@H](O[C@H]2[C@@H](OC(=O)[C@]34CCC(C)(C)CC3C3=CCC5[C@@]6(C)C[C@H](O)[C@H](O[C@@H]7O[C@H](CO)[C@@H](O)[C@H](O)[C@H]7O[C@@H]7OC[C@@H](O)[C@H](O)[C@H]7O)[C@@](C)(C(=O)O)C6CC[C@@]5(C)[C@]3(C)CC4)OC[C@H](O)[C@@H]2O)[C@H](O)[C@H](O)[C@H]1O[C@@H]1OC[C@@H](O)[C@H](O)[C@H]1O (some centres undefined)
activity change, negative = cytotoxicity (Tov-21-G): 0.0725% [at 6.55 µM] | activity change, negative = cytotoxicity (Tov112D): -12.7% [at 6.55 µM]
